# Screens (PubChem BioAssay)
# TDP1 cell noCPT: qHTS for Inhibitors of human tyrosyl-DNA phosphodiesterase 1 (TDP1): qHTS in cells in absence of CPT. Potency, µM (titrated, usually from 46.2 µM), inactives show at the highest dose activity change, negative = growth inhibition, usual class: inhibitors. actives 15% (n = 420,000). AID 686978, 2013. DT40 Tdp1-/- hTDP1 cells, no CPT, ATP luminescence, 48 h; also: potency is read from the fitted curve at half-maximal effect; nearly all actives have a fitted effect of over 55% in size
#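 Growth kinetics read by CellTiter-Glo luminescence after ≥48 hr at 37 °C. Cells: DT40 Tdp1-/- stably carrying human TDP1, 400 per well, compound exposure in the absence of CPT (DMSO vehicle).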
# CtBP-E1A blk: CtBP/E1A binding inhibition | activity change, % (concentration not given with the values) | AlphaScreen GST-E1A/His-CtBP binding, 1536-well; hits give low values | actives 0.49% (n = 340,000); in the data active = activity change below about -65%; inconclusive = mostly about -30% to -63%
#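 Steps: dispense buffer (Tris pH 8.0, NaCl 300 mM, TCEP 1 mM, BSA, Tween 20); add 5X protein mix (GST-E1A, His-CtBP, 125 nM each); pin 23 nL compound; 2 h at 37 °C, dark; add 5X beads (50 ug/mL); 1 h; read.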
# TDP1 inh: inhibitors of human tyrosyl-DNA phosphodiesterase TDP1; Q9NUW8; recombinant TDP1, AlphaScreen DNA substrate cleavage; Potency, µM (series often up to 130 µM), for the others: top-dose activity change, negative = inhibition, actives largely listed as inhibitors; actives 0.28% (n = 350,000); also: potency is read from the fitted curve at half-maximal effect; nearly all actives have a fitted effect of over 40% in size
# Target sequence (Q9NUW8 whole entry, looked up): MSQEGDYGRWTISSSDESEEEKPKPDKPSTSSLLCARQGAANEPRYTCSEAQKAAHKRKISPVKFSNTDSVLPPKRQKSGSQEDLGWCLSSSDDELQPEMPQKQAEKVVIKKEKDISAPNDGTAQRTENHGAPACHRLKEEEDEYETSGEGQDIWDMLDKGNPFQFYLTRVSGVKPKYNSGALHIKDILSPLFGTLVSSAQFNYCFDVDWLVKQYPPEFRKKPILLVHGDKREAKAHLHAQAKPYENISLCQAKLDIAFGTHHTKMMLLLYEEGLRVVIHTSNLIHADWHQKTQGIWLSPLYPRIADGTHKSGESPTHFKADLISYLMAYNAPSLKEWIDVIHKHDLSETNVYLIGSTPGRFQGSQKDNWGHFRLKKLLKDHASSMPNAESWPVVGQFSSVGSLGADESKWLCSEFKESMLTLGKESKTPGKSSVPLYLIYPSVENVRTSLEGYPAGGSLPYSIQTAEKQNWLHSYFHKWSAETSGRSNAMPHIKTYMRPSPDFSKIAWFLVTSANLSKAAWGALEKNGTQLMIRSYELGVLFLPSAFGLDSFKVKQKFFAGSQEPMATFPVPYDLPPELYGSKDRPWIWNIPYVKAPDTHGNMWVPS
#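 Tdp1 1 nM final; 15 min RT w/ cpd; substrate 15 nM, 5 min; beads 10 ug/ml, 10 min; AlphaScreen read. Neg ctrl: no enzyme.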
# DT40 TDP1 CPT: growth inhibition of DT40 Tdp1-/-;hTDP1 cells with camptothecin (screen for TDP1 inhibitors); AID 686979; actives 12% (n = 420,000); chicken DT40 Tdp1-/-;hTDP1 cells + 20 nM CPT, ATP luminescence, 48 h; Potency, µM (doses to about 46.2 µM), without a hit: top-dose activity change, negative = growth inhibition, usual class: inhibitors; also: potency is read from the fitted curve at half-maximal effect; nearly all actives have a fitted effect of over 55% in size
#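 Chicken DT40 Tdp1-/- cells complemented with human TDP1, 400 cells/well, exposed to compounds plus 20 nM camptothecin for at least 48 h at 37 C; viability read as ATP content by CellTiter-Glo luminescence.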
# Six1-Eya2 inh: inhibitors of human Six1/Eya2 interaction. actives 0.56% (n = 360,000). Q15475+O00167. AlphaScreen GST-Six1/His-Eya2 binding, biochemical; hits give low values. activity change, % (concentration not given with the values); in the data active = activity change below about -65%; inconclusive = mostly about -30% to -63%
#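 GST-Six1 + His-Eya2 (5X stock: 250/500 nM); Tris pH 8.0, 300 mM NaCl, 0.05% BSA, 0.02% Tween 20; GSH donor/Ni acceptor beads; 1 h 37 °C dark; AlphaScreen readout.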
# IL1B secr inh: blocks inflammasome-driven IL-1 beta release. THP-1 LPS/ATP IL-1B secretion, AlphaLISA, 16 h; hits give low values. actives 4.7% (n = 360,000). AID 743279. activity change, % at 57.5 µM; in the data active = activity change below about -50%; inconclusive = mostly about -30% to -49%
#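 Secreted IL-1B measured by AlphaLISA bead assay after 16 h compound exposure of THP-1 cells; compounds (final up to 57.5 uM) added 1 h before LPS (250 ng/mL) and ATP (1.25 mM) stimulation; lower signal means less secretion.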
# Numbers without * were called inactive; ? = inconclusive; / = no result given; [ ] = remark or other dose. Hits are enriched below; roughly 18% of the tested compounds scored in any of these assays. Unless noted, calls follow the shape of the dose curve; as a rule, active = well fitted curve in the direction sought with a large enough effect; inconclusive = small, poorly fitted or top-dose-only effect, or another doubt; inactive = no such curve, though single readings can be large; an effect the other way counts as inactive or inconclusive. % is scaled to controls: 0 for no effect and ±100 for the full control effect.
SMILES,TDP1 cell noCPT,CtBP-E1A blk,TDP1 inh,DT40 TDP1 CPT,Six1-Eya2 inh,IL1B secr inh
CNC(=O)OCC[N+](C)(C)C,-19.3%,/,5.7%,5.1%,/,/
CCn1cc(C(=O)NCCc2ccc(Cl)cc2)c(=O)c2cc(S(=O)(=O)N(C)C3CCCCC3)ccc21,?,/,-2.3%,?,/,/
CCOP(=O)(OCC)Oc1ccc2ccc(=O)oc2c1,/,/,6.2%,/,/,/
CCOc1cc2[nH]c(=O)n(CCCC(=O)N3CCN(c4cccc(Cl)c4)CC3)c(=O)c2cc1OCC,3.26µM*,/,2.5%,5.8µM*,/,/
O[C@@H]1CCCC[C@@H]1N1CCC(c2ccccc2)CC1,8.4%,/,1.2%,-2.8%,/,/
COc1ccccc1-n1c(Cc2ccccc2)nc2ccccc2c1=O,-29.6%,4.7,4.8%,1.8%,4.3,?
CC1=CC2OC3CC4OC(=O)C=CC=CC(=O)OCCC(C)C(O)C(=O)OCC2(CC1O)C4(C)C31CO1 (centres undefined),0.164µM*,9.0,/,0.146µM*,-2.0,-97.7*
O=C(O)C1=CC2c3ccccc3C1c1ccccc12,-0.4%,2.9,5.6%,-1.8%,-1.7,15.7
O=C(C1CCN(c2nc3ccc(Br)cc3s2)CC1)N1CCC2(CC1)OCCO2,11.6µM*,-3.5,5.9%,11.6µM*,6.5,-28.8
CCOC(=O)c1c(-n2c(C)cc(C=C3C(=O)NC(=S)NC3=O)c2C)sc2c1CCCC2,18.4µM*,-1.8,0.0%,23.1µM*,-16.1,-109.6*
Cc1ccc(-c2cc(-c3ccccc3)cc(-c3ccccc3)[n+]2-c2ccccc2C(=O)O)cc1,9.2µM*,-1.5,-2.1%,9.2µM*,-0.8,-1.9
CCOc1ccc(Cn2c(=O)oc3ccc(C)cc32)cc1OC,?,-0.6,0.0%,?,10.1,-11.9
O=C(O)C1C2c3ccccc3C(O)C1(C(=O)O)c1ccccc12 (centres undefined),-16.5%,17.7,/,-10.8%,0.5,-4.6
Cc1ccc2nc(N3CCC(C(=O)N4CCC5(CC4)OCCO5)CC3)sc2c1,?,-2.9,5.2%,?,4.4,-2.0
COc1ccccc1N1C(=O)NC(=O)/C(=C/c2ccc3c4c(cccc24)CC3)C1=O,?,-4.3,0.0%,?,-10.3,?
FC(F)(F)c1ccc(-c2ccc3c(c2)CNCc2cnnn2-3)cc1,?,5.3,/,?,6.6,-17.6
O=C(c1ccc(F)c([N+](=O)[O-])c1)N1CC2CC(C1)c1cccc(=O)n1C2 (centres undefined),?,/,/,-26.9%,-0.5,-51.7*
CC(C)C12CN3CC(C(C)C)(CN(C1)C3c1ccccn1)C2=O (centres undefined),-19.1%,/,4.7%,-27.2%,/,/
CC=C(CC)C1(CCC)C(=O)NC(=S)NC1=O,-7.3%,0.0,/,16.6%,10.2,-6.4
Cc1ccc(C(O)P(=O)(OCCC(C)C)c2ccc(N(C)C)cc2)cc1 (centres undefined),-17.2%,-0.6,/,?,-7.5,-15.6
CC(C)NP(=O)(NC(C)C)OP(=O)(NC(C)C)NC(C)C,-7.9%,-0.3,9.5%[56.1 µM],-1.8%,6.0,-0.7
Cc1cccc(-n2nc(C)c(C(=O)N3CCN(c4ccccc4)CC3)c2-n2cccc2)c1,20.6µM*,/,5.3%,16.4µM*,/,/
NC(=O)c1cc(N2CC2)c([N+](=O)[O-])cc1[N+](=O)[O-],0.0366µM*,1.8,-10.7%[56.1 µM],0.146µM*,4.5,-5.4
CC=C(C)C1(CCC)C(=O)NC(=S)NC1=O,-2.3%,10.1,/,13.5%,6.7,16.5
CCc1nc2ccccc2c(=O)n1-c1ccc2ccccc2c1,?,-0.8,1.8%,?,-2.6,12.0
SMILES,TDP1 cell noCPT,CtBP-E1A blk,TDP1 inh,DT40 TDP1 CPT,Six1-Eya2 inh,IL1B secr inh
Nc1c(C(=O)NCc2ccco2)c2nc3ccccc3nc2n1CCN1CCOCC1,?,-73.3*,-2.5%,?,?,-19.7
CCCCCCCCN1C(=O)[C@H](CC(=O)NCCCC)C[C@@]2(C(=O)OCC)CCCC=C12,11.6µM*,-19.7,/,9.2µM*,8.3,0.0
S=C1CN=C(c2ccccc2)c2cc(Cl)ccc2N1,?,-1.6,6.6%,?,-5.2,2.2
CN(CCCC(=O)c1cccnc1)N=O,4.2%,/,4.9%,0.4%,/,/
COP(=S)(OC)Oc1ccc([N+](=O)[O-])c(C)c1,/,/,9.5%,/,/,/
CN(C)c1ccc(Cc2ccc(N(C)C)cc2)cc1,?,/,27.3%,-22.1%,-91.9*,-4.7
Cc1ccc(Cl)c2sc(NC(=O)c3ccc(S(=O)(=O)N4CCCC4)cc3)nc12,?,/,2.7%,?,/,/
On1ccccc1=S,0.0092µM*,?,/,0.13µM*,?,-107.3*
Cc1nc2ccccc2c(=O)n1-c1ccc(Cl)c(Cl)c1,?,2.9,/,?,0.9,7.5
O=c1c2ccccc2nc(-c2ccoc2)n1-c1ccccc1Cl,16.4µM*,-12.6,0.9%,20.6µM*,-12.8,-16.6
Cc1cc(-c2cc(C)c(N)c(C)c2)cc(C)c1N,-14.2%,-24.8,22.2%,-4.7%,-5.2,-3.4
